# Data reported in PubChem BioAssay AID504462 (Sanford-Burnham Center for Chemical Genomics, 2011).
# Hit rate of the full screen: of about 340,000 compounds, about 1,700 (0.5%) were called active. The entries come from a sample that favours actives as a whole. A number with no mark means an inactive call. Rule as the data show it: active = inhibition above about 40%; inactive = the rest.
# Target: Cysteine protease ATG4B (Homo sapiens) (UniProt Q9Y4P1)
# Experiment: blockers of ATG4B cysteine protease activity – biochemical, fluorescence, uHTS, primary screen (AID 504462)
# Settings: ATG4B cleavage of LC3-PLA2, NBD-HPC fluorescence, 1 h; at 8.33 µM; stronger effect = higher value
# Cysteine protease ATG4B (Homo sapiens), sequence (Q9Y4P1 whole entry, looked up): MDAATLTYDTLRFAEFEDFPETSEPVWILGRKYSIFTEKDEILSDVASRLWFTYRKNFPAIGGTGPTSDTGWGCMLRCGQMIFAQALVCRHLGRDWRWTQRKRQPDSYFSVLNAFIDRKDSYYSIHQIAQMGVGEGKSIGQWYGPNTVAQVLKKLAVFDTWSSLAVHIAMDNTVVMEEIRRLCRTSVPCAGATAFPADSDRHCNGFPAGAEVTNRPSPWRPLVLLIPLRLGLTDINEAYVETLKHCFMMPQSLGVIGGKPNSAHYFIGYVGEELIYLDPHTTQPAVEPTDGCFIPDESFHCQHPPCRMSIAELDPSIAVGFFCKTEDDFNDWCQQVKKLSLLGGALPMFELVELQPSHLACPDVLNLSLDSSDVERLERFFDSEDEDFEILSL
row,SMILES,inhibition
1,CCN1CCN(C(=O)Cc2coc3cc(C)cc(C)c23)CC1,-5.73%
2,Cc1cc(OCc2cc(C(=O)O)oc2C)c2c3c(c(=O)oc2c1)CCCC3,48.7% (active)
3,CCOC(=O)C1(CCc2ccccc2)CCN(Cc2ccco2)CC1,-6.2%
4,COC(=O)COc1cc(C)cc2oc(=O)c3c(c12)CCCC3,-8.24%
5,CC(Cc1ccccc1)NCCC(c1ccccc1)c1ccccc1 (stereo not given),-1.23%
